Bioassay records deposited in PubChem by National Center for Advancing Translational Sciences (NCATS).
12-LOX inh – blocks human arachidonate 12S-lipoxygenase. purified 12hLO, xylenol orange hydroperoxide absorbance. Potency, µM (doses to about 108 µM), without a hit: at the top dose activity change, negative = inhibition, hits mostly inhibitors. actives 1.1% (n = 580,000). AID 1671190; note: potency is the fitted concentration of half-maximal effect
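Hydroperoxide product was detected by ferrous iron/xylenol orange as the 573 to 405 nm absorbance ratio. Arachidonic acid at 40 uM (final) was turned over for 30 min at room temperature by 150 nM human 12hLO, pH 7.0 Hepes buffer, after 15 min compound preincubation.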
DT40 TDP1 no CPT – qHTS for Inhibitors of human tyrosyl-DNA phosphodiesterase 1 (TDP1): qHTS in cells in absence of CPT. DT40 Tdp1-/- hTDP1 cells, no CPT, ATP luminescence, 48 h. Potency, µM (series often up to 46.2 µM), inactives show at the highest dose activity change, negative = growth inhibition, actives largely listed as inhibitors. actives 15% (n = 420,000); note: potency is the fitted concentration of half-maximal effect; nearly all actives have a fitted effect of over 55% in size
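Growth kinetics read by CellTiter-Glo luminescence after ≥48 hr at 37 °C. Cells: DT40 Tdp1-/- stably carrying human TDP1, 400 per well, compound exposure in the absence of CPT (DMSO vehicle).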
IL-1B inflam inh – blocks inflammasome-driven IL-1 beta release | THP-1 LPS/ATP IL-1B secretion, AlphaLISA, 16 h; active compounds read low | activity change, % at 57.5 µM | actives 4.7% (n = 360,000); in the data active = activity change below about -50%; inconclusive = mostly about -30% to -49%
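THP-1 cells pretreated 1 hr with compounds (up to 57.5 uM final), then stimulated with LPS (250 ng/mL final) plus ATP (1.25 mM final); secreted IL-1B measured by AlphaLISA after 16 hr, decreased signal indicating inhibition.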
HT1080 IDH1KD tx – HT-1080 IDH1 knockdown cell toxicity (counter line); HT-1080 IDH1 knockdown viability, ATP luminescence, 48 h; Potency, µM (series often up to 46.1 µM), for inactives: top-dose activity, negative = toxicity, hits mostly cytotoxic; actives 2% (n = 360,000);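 note: potency is the fitted concentration of half-maximal effect; 0% = DMSO wells and -100% = cell-free medium wells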
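Luminescent ATP read-out (CellTiter-Glo, 10 min at room temperature) after 48 h compound exposure at 37 °C gave viability of IDH1-knockdown HT-1080 cells. Activity was normalised to DMSO and cell-free wells, then fitted as concentration-response curves.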
DT40 TDP1 CPT – DT40-hTDP1 cell growth loss with CPT; chicken DT40 Tdp1-/-;hTDP1 cells + 20 nM CPT, ATP luminescence, 48 h; Potency, µM (titrated, usually from 46.2 µM), inactives show top-dose activity change, negative = growth inhibition, usual class: inhibitors; actives 12% (n = 420,000); note: potency is the fitted concentration of half-maximal effect; nearly all actives have a fitted effect of over 55% in size
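Chicken DT40 Tdp1-/- cells stably complemented with human TDP1 were seeded at 400 cells/well in medium containing 20 nM camptothecin, exposed to pin-transferred compounds, and grown at 37 °C for at least 48 hr. Viability was read as ATP luminescence.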
HT1080-NT tox – kills 2HG-producing HT-1080-NT fibrosarcoma cells. HT-1080-NT fibrosarcoma viability, CellTiter-Glo ATP luminescence, 48 h. Potency, µM (titrated, usually from 46.1 µM), for the others: top-dose activity, negative = less viability, most hits filed as cytotoxic. actives 1.6% (n = 360,000). AID 686970;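 note: NT is the 2HG producing partner of a matched IDH1 knockdown line; potency is the fitted concentration of half-maximal effect; 0% = DMSO-treated cells and -100% = media-only wells without cells; nearly all actives have a fitted effect of over 55% in size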
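Viability of the 2HG-overproducing fibrosarcoma line after 48 hours of compound exposure at 37 degrees C was determined by luminescence with CellTiter-Glo, and concentration-effect curves were then fitted and categorized.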
An asterisk follows results filed as active; u = inconclusive; x = no result shown; [ ] = remark or other dose. This excerpt belongs to a sample that is enriched for hits. Unless noted, calls come from the whole dose curve; as a rule, active = well fitted curve in the direction sought with a large enough effect; inconclusive = small, poorly fitted or top-dose-only effect, or another doubt; inactive = no such curve, though single readings can be large; an effect the other way counts as inactive or inconclusive. Unless noted, % is set by controls: 0 for no effect and ±100 for the full control effect.

SMILES | 12-LOX inh | DT40 TDP1 no CPT | IL-1B inflam inh | HT1080 IDH1KD tx | DT40 TDP1 CPT | HT1080-NT tox
O=C1CC2CCN(Cc3c(F)cccc3Cl)CC2CCN1 (stereo not drawn) | 0%[6.33 µM] | x | x | x | x | x
O=C1C(=O)N(Cc2cccc([N+](=O)[O-])c2)c2ccccc21 | -14% | 0.92µM* | -24 | u | 0.65µM* | -20%
C=CCNC(=O)c1cc(-c2ccc(OCC)cc2)nc2ccccc12 | 31% | x | x | x | x | x
C/C=C\C=C\C(=O)Nc1cccc(C2=NOC3(C2)C[C@@H](C(N)=O)N(C(=O)C(c2ccccc2)c2ccccc2)C3)c1 (stereo partly drawn) | 8.9µM* | u | u | -1% | u | -4%
COc1ccc(-c2nc3c(c(=O)[nH]2)CCN(S(=O)(=O)c2cccc4cccnc24)C3)cc1 | 33% | x | x | x | x | x
O=C(NCC(c1ccc2c(c1)OCO2)N1CCN(c2ccc(F)cc2)CC1)c1cccc([N+](=O)[O-])c1 (stereo not drawn) | -26% | 6.5µM* | x | x | 6.5µM* | x
O=c1oc2ccc3ccccc3c2cc1-c1ccccc1 | -18% | x | x | x | x | x
O=C(Cc1ccccc1Cl)NNC(=O)C1CCCCC1 | 57% | x | x | x | x | x
S=C(NCCc1ccccc1)Nc1ccc(Nc2ccccc2)cc1 | u | u | u | u | 16µM* | u
O=C1/C(=C/N(C(=O)c2ccco2)c2ccc(Cl)cc2)Sc2ccccc21 | x | 16µM* | u | 1% | 23µM* | -12%
COc1ccccc1C1CC(c2cccs2)=NN1C(=O)CCC(=O)O (stereo not drawn) | 4% | -5% | 34 | 17% | -29% | 10%
CC(C)S(=O)(=O)N1CC(Oc2ccc(-c3noc(C4CCOCC4)n3)cc2)C1 | 60% | x | x | x | x | x
Cc1ccc(N(CC(O)CN2CCCC2)S(=O)(=O)c2ccc(C)cc2)cc1 (stereo not drawn) | 4% | -12% | -20 | 8% | -9% | -5%
COc1cc(C)c(NC(=O)COc2cccc3c2OC(C)(C)C3)cc1OC | x | 12µM* | 37 | -24% | 16µM* | -5%
O=C1CC2(CCN(C(=O)c3ccc(Br)cc3)CC2)Oc2ccccc21 | -8% | 18µM* | -51* | -16% | u | -1%
NS(=O)(=O)c1ccc(N/N=C/c2cccs2)c([N+](=O)[O-])c1 | -56% | x | x | x | x | x
CC(=O)Nc1scc(-c2ccccc2)[n+]1-c1ccc(C)cc1 | -22% | 13µM* | -20 | -9% | 15µM* | 1%
COC(=O)CCN(Cc1cccc(C)c1)CC(C)C | -1% | x | x | x | x | x
COc1cccc(C2c3[nH]c4ccccc4c3CCN2Cc2cnc(C)s2)c1OC (stereo not drawn) | 7% | 15µM* | -8 | u | u | u
O=C(CCN1C(=O)/C(=C/c2ccc(Cl)cc2)SC1=S)Nc1cccnc1 | -22% | u | 6 | 18% | 29µM* | 12%
CCN(CC)S(=O)(=O)c1ccc2c(c1)N(CC(=O)N1CCN(c3cc(Cl)ccc3C)CC1)C(=O)CO2 | 2% | u | x | x | u | x
O=C(CNC(=O)c1ccccc1Br)N/N=C/c1cc(Br)ccc1O | 2% | 5.8µM* | 264 | u | 8.2µM* | u
CCN1CCN(c2nc(N)c([N+](=O)[O-])c(Nc3ccc(C)cc3)n2)CC1 | -26% | u | -62* | 0% | u | -1%
O=C(NCCCc1cnc[nH]1)NCCCN(Cc1ccc(Cl)cc1)c1ccc(Br)cn1 | x | 4µM* | x | x | 2.2µM* | x
Cc1cc(N2CCCCC2)n2ncc(-c3ccccc3)c2n1 | 0% | 29µM* | 15 | -22% | u | -25%
CC(CNC(=O)[C@@H](Cc1ccccc1)NC(=O)CC[C@H]1O[C@@H](n2ccc(=O)[nH]c2=O)[C@H](O)[C@@H]1O)c1ccccc1 (stereo partly drawn) | 5% | 36% | -66* | 13% | 8% | 22%
